# In PubChem BioAssay (NCATS):
# Records with an inconclusive call do not appear. Where a call stands in place of a potency, no number is given. Calls of active or inactive are those of the source. The call rests on the fitted dose curve; in most records, active means well fitted inhibition curve with a large enough effect; inconclusive means small, poorly fitted or top-dose-only effect, or effect the other way; inactive means flat fitted curve, though single readings scatter.
# Experiment: qHTS for Inhibitors of Plasmodium falciparum (CP250) proliferation (AID 504320)
# Conditions: P. falciparum CP250 in erythrocytes, SYBR Green DNA, 72 h; series mostly up to 6.7 µM
# Outline: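 Erythrocytes infected with P. falciparum line (0.3% parasitemia, 2.5% hematocrit final) incubated with compounds 72 h at 37 °C, 5% CO2; SYBR Green lysis buffer added, fluorescence read next day. Normalized to 0.29 uM artemisinin and DMSO.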
row,Compound,Potency
1,C[C@]12O[C@@H]1[C@@H](O)C(Br)=C(CO)[C@@H]2O,inactive
2,CCCCCCCc1cc2ccccc2c2c(C(=O)OC)c(C(=O)OC)c(C(=O)OC)n12,inactive
3,C=CC1=C2C=C(C3CC3)N(Cc3ccccc3)C=C2C(=O)C(C)(OC(=O)c2ccco2)C1=O (stereo not drawn),inactive
4,C=CC[C@@H]1C=CC(ON=CC[C@@H]2C=C[C@@H](OC(C)=O)[C@@H](COC(C)=O)O2)[C@H](CO)O1 (stereo partly drawn),inactive
5,O=C(C=Cc1ccccc1)N1CCC[C@H]1CO,inactive
6,CCCNC(=O)OC[C@H]1O[C@H](CCON=C2[C@H]3CCn4c(=O)n(-c5ccccc5)c(=O)n4[C@@H]3[C@H](O)[C@@H]3O[C@H]23)C=C[C@H]1Oc1ccc(OC)cc1,inactive
7,C[C@@H]1C[C@](C)(C(=O)c2ccc3c(c2)OCO3)C=C1c1ccc2c(c1)OCO2,inactive
8,COCCN1C(=S)NC(c2cccc(F)c2)C(C(=O)OC)=C1C (stereo not drawn),inactive
9,COc1ccc(O[C@H]2C=C[C@@H](c3ccccc3)O[C@H]2COC(=O)CCC(C)=NOC[C@@H](O)COCc2ccco2)cc1,inactive
10,CC(CCN1CCCCc2nc(C)c(C)cc21)=NO[C@H](C)c1cn([C@H](CO)Cc2ccccc2)nn1,inactive
11,CCC(=O)C[C@@H](NC(=O)OC)c1ccc(F)cc1,inactive
12,COC(=O)N[C@@H](C=Cc1ccccc1)C[N+](=O)[O-],inactive
13,CC(=O)C1=CN(CCc2c[nH]c3ccccc23)C(=O)NC1c1ccccc1 (stereo not drawn),inactive
14,CCOC(=O)NN=C1C[C@@H](O)[C@@H](O)[C@@H]2[C@H]3C(=O)N(C4CCCCC4)C(=O)[C@@H]3CC[C@H]12,inactive
15,COc1ccc2c(c1)[C@H](C=Cc1ccccc1)[C@@H]([C@H](O)CO)O2,inactive
16,CCOC(=O)CCN1C(=O)[C@@H]2[C@H]3[C@H](O)[C@H](O)CC(=NNC(=O)OCc4ccccc4)[C@@H]3CC[C@H]2C1=O,inactive
17,CC(CCC(=O)OC[C@H]1O[C@H](C#Cc2ccccc2)C=C[C@H]1Oc1ccc(C)cc1)=NO[C@@H](C)CN1CCCCc2nc(C)c(C)cc21,inactive
18,COC(=O)N1[C@H]2CC[C@@]3(C)C=C(C)O[C@]1(C)C3c1ccccc12,inactive
19,O=C(NN=C1C[C@@H](O)[C@H](O)[C@H]2[C@@H]3C(=O)N(C[C@@H]4CCCO4)C(=O)[C@@H]3CC[C@H]12)OCc1ccccc1,inactive

row,Compound,Potency
1,C=CCN1C(=O)CC[C@@]23C1=NC(C(=O)OC)=C(C(=O)OC)[C@@H]2N(CC=C)c1ccccc13,inactive
2,CC(C)CON=C1C[C@@H](O)[C@@H](O)[C@@H]2[C@H]3C(=O)N(Cc4ccc5c(c4)OCO5)C(=O)[C@@H]3CC[C@@H]12,inactive
3,CC(=O)OC[C@H]1O[C@H](CCON=C(C)CCN2CCCCc3nc(C)c(C)cc32)C=C[C@H]1OC(C)=O,inactive
4,C=CCC(Nc1ccc(OC)cc1)(C(=O)OCC)c1ccccc1 (stereo not drawn),inactive
5,C=CCN1c2ccccc2[C@]23CCC(=O)N(Cc4ccco4)C2=NC(C(=O)OC)=C(C(=O)OC)[C@H]13,inactive
6,COC(=O)N1C(C)=Cc2ccccc2C1CC(C)=O (stereo not drawn),inactive
7,COC(=O)CCC(=O)OC1(C)C(=O)C=C2C=C(C3CC3)N(Cc3ccco3)C=C2C1=O (stereo not drawn),inactive
8,COc1ccc2c(c1)[C@@]1(OCCC=C[C@@H]1C)C(=O)N2Cc1ccc(Br)cc1,inactive
9,C=CCCCN1C=C(C(=O)OCC)C(c2ccccc2)NC1=O (stereo not drawn),inactive
10,COC(=O)C1=C(C)N(Cc2ccccc2)C(=O)NC1c1cccc(C(F)(F)F)c1 (stereo not drawn),inactive
11,C#CCCOC(=O)N1C2=NC(C(=O)OC)=C(C(=O)OC)[C@@H]3Nc4ccccc4[C@]23C[C@H]1C(=O)OC,inactive
12,COC(=O)C1=C(C)C(=O)[C@]2(O)c3ccccc3N(C)[C@]12C,inactive
13,CCC(=O)OC1(C)C(=O)C=C2C=C(c3ccsc3)OC=C2C1=O (stereo not drawn),inactive
14,CC(CCN1CCCc2nc(C)c(C)cc21)=NO[C@@H](C)c1cc(-c2c(C)cc(C)cc2C)no1,inactive
15,COC[C@@H](OC(C)=O)[C@H]1OCc2ccccc2[C@@H]1C=Cc1ccccc1,inactive
16,CC#CCC1(C(=O)OC)C(=O)NC[C@H]1c1ccccc1 (stereo partly drawn),inactive
17,C=CC1=C2C=C(C3CC3)N(CCOC)C=C2C(=O)C(C)(OC(=O)c2ccco2)C1=O (stereo not drawn),inactive
18,CCN(CC)CC(O)CN1CCCCc2nc(C)c(C)cc21 (stereo not drawn),inactive
19,C=CC[C@@H]1C=C[C@H](ON=C(C)CCN2CCCCc3nc(C)c(C)cc32)[C@H](CO)O1,inactive
